Data on seven compounds can be found in PubChem BioAssay (Tox21).

The nature of experiment [1]: Nuclear factor erythroid 2-related factor 2/antioxidant responsive element (Nrf2/ARE) small molecule agonists: qHTS cell viability counter screen in human keratinocytes (AID 1919968; active = well fitted curve in the direction sought with a large enough effect in the repeat runs; an effect the other way counts as inactive or inconclusive; note: nearly all actives have a fitted effect of over 55% in size). In outline: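 Parallel cytotoxicity read: KeratinoSens HaCaT cells, compound treatment 23 h, viability by CellTiter-Fluor fluorescence 1 h post-reagent.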
(Quantitative high-throughput screening tests each substance at several concentrations.)

Experiment [2] can be described thus: Nuclear factor erythroid 2-related factor 2/antioxidant responsive element (Nrf2/ARE) small molecule agonists: luciferase reporter gene qHTS assay in human keratinocytes (AID 1919969). Note: nearly all actives have a fitted effect of over 35% in size. Note: potency is the fitted concentration of half-maximal effect. A general note: A reporter such as luciferase makes a cellular process visible.
For experiment [3], the target named is Gonadotropin-releasing hormone receptor (Homo sapiens) (UniProt P30968). As to the kind of experiment: Human gonadotropin-releasing hormone receptor (GnRHR) small molecule agonists, calcium flux assay in GnRHR-HEK293 cells (AID 1920063). Note: nearly all actives have a fitted effect of over 35% in size. The method in brief:
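Calcium flux, agonist mode, human GnRHR stably integrated in HEK293; dye 1 h at 37 C before compound; Ex/Em=480/540 kinetic read, 3 min; 15 concentrations, triplicate.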
(Calcium assays in cells follow changes in intracellular calcium, usually with a dye or a luminescent sensor.)

For experiment [4], the target named is KiSS-1 receptor (Homo sapiens) (UniProt Q969F8). As to the kind of experiment: Human kisspeptin (KISS1R) small molecule agonists, calcium flux assay in KISS1R-HEK293 cells (AID 1920064; active = well fitted curve in the direction sought with a large enough effect in the repeat runs; an effect the other way counts as inactive or inconclusive). In outline: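 Triplicate 15-concentration series were applied to dye-loaded human KISS1R HEK293 cells, and agonist-evoked calcium fluorescence was captured for 3 min.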
Chain of KiSS-1 receptor (Homo sapiens) (Q969F8 whole entry, looked up): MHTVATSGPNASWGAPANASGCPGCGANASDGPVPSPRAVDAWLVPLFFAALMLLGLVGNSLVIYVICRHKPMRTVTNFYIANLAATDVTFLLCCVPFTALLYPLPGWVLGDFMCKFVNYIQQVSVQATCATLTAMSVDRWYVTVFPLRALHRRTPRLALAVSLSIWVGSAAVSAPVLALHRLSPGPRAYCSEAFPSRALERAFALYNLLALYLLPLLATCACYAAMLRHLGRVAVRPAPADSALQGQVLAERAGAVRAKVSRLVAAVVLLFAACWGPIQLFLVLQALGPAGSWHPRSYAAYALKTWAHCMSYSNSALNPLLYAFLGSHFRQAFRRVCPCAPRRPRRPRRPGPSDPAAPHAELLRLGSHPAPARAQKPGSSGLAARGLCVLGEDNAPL
Experiment [5] is described as follows: G protein-coupled receptor (GPCR) small molecule agonists, calcium flux assay: HEK293 wild type cell line counter screen (AID 1920065). In outline: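 Non-specific calcium responders were flagged by adding DMSO-dissolved compounds to dye-loaded cells and reading 480/540 nm fluorescence each second for 3 min; ATP served as positive control.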
A short description of experiment [6]: p53 small molecule agonists, cell-based qHTS assay with human liver microsomes (AID 1963577).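 Note: p53 response element beta-lactamase reporter cells with liver microsomes plus NADPH.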 The method in brief:
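Steps: plate p53RE-bla cells, incubate 5 h at 37 C; add compound in DMSO; add microsomes (0.5 mg/mL final) and NADPH (0.5 mg/mL final); incubate 16 h at 37 C; add LiveBLAzer, 2 h RT; read fluorescence.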

The nature of experiment [7]: p53 small molecule agonists, cell-based qHTS assay with rat liver microsomes (AID 1963578). In outline:
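Metabolic activation is supplied by rat liver microsomes with NADPH (each 0.5 mg/mL final). p53RE-bla cells incubate with compound 16 h at 37 C; reporter activity is measured by LiveBLAzer fluorescence.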

Experiment [8] can be described thus: p53 small molecule agonists, cell-based qHTS assay with human liver microsomes: qHTS cell viability counter screen (AID 1963579). Note: nearly all actives have a fitted effect of over 45% in size. Note: potency is the fitted concentration of half-maximal effect. In outline: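 After the 460/530 nm beta-lactamase read, CellTiter-Glo was added to the same wells and luminescence measured after 30 min at room temperature, giving viability of p53RE-bla cells treated 16 h with compounds plus microsomes and NADPH.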

Experiment [9] is described as follows: p53 small molecule agonists, cell-based qHTS assay with rat liver microsomes: qHTS cell viability counter screen (AID 1963580). Note: nearly all actives have a fitted effect of over 45% in size. The method in brief: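 Rat liver microsome (0.5 mg/mL final) and NADPH (0.5 mg/mL final) co-incubation with compounds for 16 h at 37 C on HCT-116 p53RE-bla cells; cytotoxicity taken from intracellular ATP luminescence.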
Experiment [10] in a line: p53 small molecule agonists, cell-based qHTS assay: qHTS cell viability counter screen (AID 1963581). Note: nearly all actives have a fitted effect of over 45% in size. In outline:
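Multiplexed with the reporter read, a CellTiter-Glo step (30 min, room temperature) gauges ATP-based viability of HCT-116 p53RE-bla cells after 16 h compound incubation at 37 C.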

The nature of experiment [11]: p53 small molecule agonists, cell-based qHTS assay (AID 1963582; active = well fitted activation curve with a large enough effect in the signal ratio in the repeat runs, not every such curve was filed as active; the % refers to the signal ratio). In outline:
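Beta-lactamase reporter cells (p53RE-bla) treated with compounds for 16 h at 37 C; FRET substrate, 2 h, room temperature; fluorescence intensity.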

For experiment [12], the target named is 5-hydroxytryptamine receptor 2A (Homo sapiens) (UniProt P28223). As to the kind of experiment: 5-hydroxytryptamine receptor 2A (HTR2A) small molecule antagonists, cell-based qHTS assay (AID 1963586). Note: nearly all actives have a fitted effect of over 45% in size. The method in brief: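 CHO cells stably expressing human HTR2A were plated for 18 h at 37 C, then loaded with calcium dye for 1 h. Compounds were preincubated 5 min at room temperature before DOI (4 nM solution) was added. Kinetic fluorescence was read for 3 min.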
Chain of 5-hydroxytryptamine receptor 2A (Homo sapiens) (P28223 whole entry, looked up): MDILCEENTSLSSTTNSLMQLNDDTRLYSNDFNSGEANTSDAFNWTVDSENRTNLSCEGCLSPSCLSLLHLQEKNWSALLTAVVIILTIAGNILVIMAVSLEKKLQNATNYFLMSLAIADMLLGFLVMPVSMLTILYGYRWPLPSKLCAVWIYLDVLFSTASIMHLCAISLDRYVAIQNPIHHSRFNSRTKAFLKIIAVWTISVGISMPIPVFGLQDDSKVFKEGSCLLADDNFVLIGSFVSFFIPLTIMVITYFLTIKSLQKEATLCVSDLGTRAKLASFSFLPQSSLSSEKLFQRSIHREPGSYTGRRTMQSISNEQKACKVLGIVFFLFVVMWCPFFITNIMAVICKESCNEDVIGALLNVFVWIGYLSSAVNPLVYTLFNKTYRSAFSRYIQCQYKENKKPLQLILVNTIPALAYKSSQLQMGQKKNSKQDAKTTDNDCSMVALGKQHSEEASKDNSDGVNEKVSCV

For experiment [13] the target is unchanged. As to the kind of experiment: 5-hydroxytryptamine receptor 2A (HTR2A) small molecule agonists, cell-based qHTS assay (AID 1963587). Note: nearly all actives have a fitted effect of over 30% in size. The method in brief: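 Kinetic calcium-flux fluorescence (2 min, 1 sec intervals) after compound addition in agonist mode. HTR2A-CHO cells were cultured 18 h, then dye-loaded 1 h at 37 C.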
Experiment [14] deals with Muscarinic acetylcholine receptor M1 (Homo sapiens) (UniProt P11229). As to the kind of experiment: Cholinergic receptor muscarinic 1 (CHRM1) small molecule antagonists, cell-based qHTS assay (AID 1963588). Note: nearly all actives have a fitted effect of over 40% in size. The method in brief: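 Compounds were tested at 15 concentrations in three independent runs. Dye-loaded CHRM1-CHO cells were exposed 5 min at room temperature before stimulation by acetylcholine added at 50nM. Intracellular calcium was read kinetically on FDSS for 3 min.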
Chain of Muscarinic acetylcholine receptor M1 (Homo sapiens) (P11229 whole entry, looked up): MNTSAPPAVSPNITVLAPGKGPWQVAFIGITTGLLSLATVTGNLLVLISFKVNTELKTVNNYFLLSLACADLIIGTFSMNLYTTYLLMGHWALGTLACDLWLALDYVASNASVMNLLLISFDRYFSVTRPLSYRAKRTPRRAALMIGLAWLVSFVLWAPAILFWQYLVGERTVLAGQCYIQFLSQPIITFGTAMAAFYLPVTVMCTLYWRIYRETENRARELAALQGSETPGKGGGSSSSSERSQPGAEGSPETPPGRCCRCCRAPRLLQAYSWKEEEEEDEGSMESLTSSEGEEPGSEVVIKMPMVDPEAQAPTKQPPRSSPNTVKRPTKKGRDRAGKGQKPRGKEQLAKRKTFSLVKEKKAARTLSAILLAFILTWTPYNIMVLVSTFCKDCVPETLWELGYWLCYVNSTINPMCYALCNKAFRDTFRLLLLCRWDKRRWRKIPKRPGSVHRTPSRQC

The target is the same in experiment [15]. As to the kind of experiment: Cholinergic receptor muscarinic 1 (CHRM1) small molecule agonists, cell-based qHTS assay (AID 1963589). Note: nearly all actives have a fitted effect of over 35% in size. In outline:
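qHTS, 15-point titration, 3 independent runs: compounds pin-transferred onto dye-loaded CHRM1-CHO cells (human M1), calcium fluorescence followed every second to detect agonism.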

Experiment [16] is described as follows: cAMP Responsive Elements (CRE) small molecule agonists, cell-based qHTS assay (AID 1963590). The method in brief: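 Quantitative HTS for CRE agonists: HEK 293T CRE-bla cells, overnight plating, 3 h compound incubation at 37 C/5% CO2, then 2 h room-temperature LiveBLAzer B/G FRET substrate loading.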
The nature of experiment [17]: cAMP Responsive Elements (CRE) small molecule antagonists, cell-based qHTS assay (AID 1963591; active = well fitted inhibition curve with a large enough effect in the signal ratio in the repeat runs, not every such curve was filed as active; the % refers to the signal ratio). In outline: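 Fluorescence intensity from cleaved LiveBLAzer B/G substrate (2 h, room temperature) quantified CRE-bla activity in HEK 293T cells exposed 3 h to compound with 0.25 uM final NKH477.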
Experiment [18] concerns the target D(2) dopamine receptor (Homo sapiens) (UniProt P14416). As to the kind of experiment: Dopamine D2 receptor (DRD2) small molecule agonists, cell-based qHTS assay (AID 1963594). Note: nearly all actives have a fitted effect of over 35% in size. In outline: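 cAMP accumulation in DRD2-HEK293 cells measured by HTRF after 1 h detection; compounds added 10 min before NKH477 (200nM […]) forskolin-analogue stimulation, 30 min at room temperature, with Ro20-1724 present at 0.1 mM final.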

Experiment [19] shares this target. As to the kind of experiment: Dopamine D2 receptor (DRD2) small molecule antagonists, cell-based qHTS assay (AID 1963595; active = well fitted inhibition curve with a large enough effect in the signal ratio in the repeat runs, with a control signal flat; the % refers to the signal ratio). The method in brief: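 Readout: HTRF cAMP, cAMP-d2 competing with cellular cAMP for anti-cAMP cryptate, read after 1 h. Cells: DRD2-HEK293. Conditions: 0.1 mM Ro20-1724, 12 nM quinpirole, 200 nM NKH477, 30 min RT.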
In experiment [20] the target is Beta-2 adrenergic receptor (Homo sapiens) (UniProt P07550). As to the kind of experiment: Adrenergic beta2 receptor (ADRB2) small molecule antagonists, cell-based qHTS assay (AID 1963592). Note: series mostly up to about 92 µM; nearly all actives have a fitted effect of over 50% in size. In outline: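 Assay format: CHO-ADRB2 cells, 18-20hr seeding at 37C/5% CO2, then compound plus 1nM isoproterenol agonist mix for 0.5hr RT. Homogeneous time-resolved fluorescence cAMP detection after 1hr, expressed as 665/615 nm ratio.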
Chain of Beta-2 adrenergic receptor (Homo sapiens) (P07550 whole entry, looked up): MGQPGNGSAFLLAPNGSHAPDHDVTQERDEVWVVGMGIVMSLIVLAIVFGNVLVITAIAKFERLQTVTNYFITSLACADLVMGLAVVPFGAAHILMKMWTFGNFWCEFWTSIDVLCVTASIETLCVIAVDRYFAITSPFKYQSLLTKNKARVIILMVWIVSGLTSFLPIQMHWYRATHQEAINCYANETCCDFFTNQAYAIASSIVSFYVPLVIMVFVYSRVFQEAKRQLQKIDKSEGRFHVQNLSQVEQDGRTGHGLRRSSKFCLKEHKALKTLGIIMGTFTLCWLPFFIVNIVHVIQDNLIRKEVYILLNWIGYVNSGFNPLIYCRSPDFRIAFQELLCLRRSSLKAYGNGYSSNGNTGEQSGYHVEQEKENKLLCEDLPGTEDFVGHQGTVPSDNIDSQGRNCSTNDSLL

Molecules are shown by their SMILES. Inconclusive results are not listed. Calls of active or inactive are those of the source. Unless noted, calls come from the whole dose curve.

Chain of D(2) dopamine receptor (Homo sapiens) (P14416 whole entry, looked up): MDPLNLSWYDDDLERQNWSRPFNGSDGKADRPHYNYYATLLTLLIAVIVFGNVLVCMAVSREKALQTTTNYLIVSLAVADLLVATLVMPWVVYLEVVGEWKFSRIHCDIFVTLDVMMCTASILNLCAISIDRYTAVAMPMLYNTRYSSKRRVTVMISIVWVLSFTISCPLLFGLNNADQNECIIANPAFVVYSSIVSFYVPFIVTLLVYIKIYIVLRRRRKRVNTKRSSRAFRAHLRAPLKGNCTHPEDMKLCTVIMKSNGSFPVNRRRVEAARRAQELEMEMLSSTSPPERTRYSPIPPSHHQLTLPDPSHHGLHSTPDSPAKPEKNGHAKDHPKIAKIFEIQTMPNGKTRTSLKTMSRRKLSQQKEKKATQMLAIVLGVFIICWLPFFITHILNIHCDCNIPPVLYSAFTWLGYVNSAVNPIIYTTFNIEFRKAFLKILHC
Chain of Gonadotropin-releasing hormone receptor (Homo sapiens) (P30968 whole entry, looked up): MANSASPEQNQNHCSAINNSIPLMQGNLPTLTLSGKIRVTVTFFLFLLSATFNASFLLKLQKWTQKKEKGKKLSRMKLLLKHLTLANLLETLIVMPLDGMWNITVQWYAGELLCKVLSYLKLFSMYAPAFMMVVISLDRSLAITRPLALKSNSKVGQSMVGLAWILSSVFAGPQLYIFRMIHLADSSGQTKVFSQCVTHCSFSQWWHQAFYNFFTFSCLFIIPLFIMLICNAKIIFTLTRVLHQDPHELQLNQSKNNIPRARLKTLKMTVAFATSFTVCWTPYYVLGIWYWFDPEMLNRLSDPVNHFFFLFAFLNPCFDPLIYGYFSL

Turning to `NNC(=O)c1ccccc1`, the Potency result in experiment [1], in experiment [3], in experiment [4], in [5], in [6] and in [7] was “inactive” throughout. The Potency result in experiment [9], in experiment [10], in experiment [11], in experiment [12], in experiment [13] and in experiment [14] was “inactive” each time. The Potency result in experiment [15], in experiment [16], in [17], in experiment [18] and in experiment [19] was “inactive” throughout. Also, the values for the Potency in experiment [2] and in [8] were 56 µM (active) and 41.9 µM (active), respectively.
As to `CC(Cl)Cl`, the Potency entry in [1], in experiment [3], in experiment [4], in [5], in experiment [6] and in experiment [7] was “inactive” in each case. Moreover, the Potency entry in [8], in experiment [9], in experiment [10], in experiment [11], in experiment [12] and in experiment [13] was “inactive” throughout. The Potency result in [14], in experiment [15], in experiment [16], in experiment [17], in experiment [18] and in experiment [19] was “inactive” each time. The Potency in experiment [2] was 5.84 µM (active).
Turning to `NC(=S)c1c(Cl)cccc1Cl`, the Potency entry in [1], in [2], in experiment [3], in experiment [4], in experiment [5] and in experiment [6] was “inactive” in each case. Besides, the Potency result in experiment [7], in experiment [8], in experiment [9], in [10], in [11] and in experiment [12] was “inactive” each time. Further, the Potency entry in experiment [13], in experiment [14], in experiment [15], in experiment [16], in experiment [18] and in experiment [19] was “inactive” in each case.
For `c1cc2c3c(cccc3c1)CC2`, the Potency entry in experiment [1], in experiment [2], in experiment [3], in experiment [4], in experiment [5] and in experiment [6] was “inactive” in each case. Moreover, the Potency entry in experiment [7], in [8], in [9], in experiment [10], in experiment [11] and in [12] was “inactive” throughout. Besides, the Potency entry in experiment [13], in experiment [14], in [15], in experiment [16], in experiment [20] and in [18] was “inactive” in each case. For the same compound, in experiment [19], the Potency entry was “inactive”.
For the compound `Nc1cc(Cl)cc(C(=O)O)c1Cl`, the Potency entry in [1], in [2], in experiment [3], in experiment [4], in [5] and in experiment [6] was “inactive” each time. For the same compound, the Potency entry in [7], in experiment [8], in experiment [9], in experiment [10], in experiment [11] and in experiment [12] was “inactive” in each case. The Potency entry in experiment [13], in [14], in [15], in experiment [16], in experiment [20] and in experiment [18] was “inactive” throughout. Also, in experiment [19], the Potency result was “inactive”.
In the case of `CN(C)c1ccccc1`, the Potency result in experiment [1], in experiment [2], in experiment [3], in experiment [4], in experiment [5] and in experiment [6] was “inactive” each time. In addition, the Potency entry in [7], in [8], in experiment [9], in [10], in [11] and in experiment [12] was “inactive” each time. Further, the Potency result in experiment [13], in experiment [14], in [15], in [16], in [20] and in [18] was “inactive” throughout. The Potency entry in experiment [19] is “inactive”.
As to `O=C1C=CC(=O)C=C1`, the Potency result in experiment [1], in experiment [2], in experiment [3], in experiment [4], in experiment [5] and in [6] was “inactive” throughout. Also, the Potency result in experiment [7], in experiment [8], in [9], in experiment [10], in experiment [11] and in experiment [12] was “inactive” in each case. Further, the Potency entry in experiment [13], in [14], in experiment [15], in experiment [16], in experiment [18] and in experiment [19] was “inactive” each time.
